Test results as given in the supplement of paper PMC10382584, “Macrocyclization of linear molecules by deep learning to facilitate macrocyclic drug candidates discovery” (Nature Communications, 2023).

compound: Cc1cnc(Nc2ccc(OCCN3CCCC3)cc2)nc1Nc1cccc(S(=O)(=O)NC(C)(C)C)c1 [Fedratinib]; assay: percent of DMSO control binding (KINOMEscan); higher = weaker binding / less inhibition; extreme values may be limits of the assay; details: concentration: 100 nM

UniProt Q15831, sequence (Q15831 whole entry): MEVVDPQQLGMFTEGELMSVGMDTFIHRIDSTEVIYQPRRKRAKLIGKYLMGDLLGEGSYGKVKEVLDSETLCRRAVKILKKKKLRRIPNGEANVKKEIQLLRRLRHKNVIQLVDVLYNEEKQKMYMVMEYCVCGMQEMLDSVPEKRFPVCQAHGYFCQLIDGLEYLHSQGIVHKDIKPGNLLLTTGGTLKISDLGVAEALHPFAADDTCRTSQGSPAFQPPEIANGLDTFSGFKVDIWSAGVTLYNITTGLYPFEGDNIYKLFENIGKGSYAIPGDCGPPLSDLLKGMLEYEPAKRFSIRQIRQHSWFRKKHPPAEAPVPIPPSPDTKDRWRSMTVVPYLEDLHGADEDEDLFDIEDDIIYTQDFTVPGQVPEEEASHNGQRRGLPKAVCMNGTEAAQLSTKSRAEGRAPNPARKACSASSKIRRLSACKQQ
UniProt O75582, sequence (O75582 whole entry, looked up): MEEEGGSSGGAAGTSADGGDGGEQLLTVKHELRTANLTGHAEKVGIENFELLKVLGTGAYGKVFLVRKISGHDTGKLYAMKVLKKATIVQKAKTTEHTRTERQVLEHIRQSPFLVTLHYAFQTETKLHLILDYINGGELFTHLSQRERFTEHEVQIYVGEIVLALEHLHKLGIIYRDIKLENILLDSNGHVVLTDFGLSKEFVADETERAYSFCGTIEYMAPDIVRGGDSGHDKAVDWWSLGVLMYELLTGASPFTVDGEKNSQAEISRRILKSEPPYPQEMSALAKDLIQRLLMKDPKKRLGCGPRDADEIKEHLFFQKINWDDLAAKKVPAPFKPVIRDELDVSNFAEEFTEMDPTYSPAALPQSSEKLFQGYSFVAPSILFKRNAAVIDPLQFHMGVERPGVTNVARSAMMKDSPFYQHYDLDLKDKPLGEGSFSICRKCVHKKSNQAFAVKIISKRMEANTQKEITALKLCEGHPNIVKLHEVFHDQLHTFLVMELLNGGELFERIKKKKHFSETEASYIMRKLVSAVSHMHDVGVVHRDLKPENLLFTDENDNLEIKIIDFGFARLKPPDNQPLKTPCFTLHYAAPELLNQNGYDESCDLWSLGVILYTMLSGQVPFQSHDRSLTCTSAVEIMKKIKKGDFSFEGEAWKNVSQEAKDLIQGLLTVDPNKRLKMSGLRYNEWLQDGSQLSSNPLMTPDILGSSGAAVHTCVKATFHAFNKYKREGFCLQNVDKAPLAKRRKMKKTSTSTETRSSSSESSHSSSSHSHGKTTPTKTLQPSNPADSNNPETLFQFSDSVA
UniProt P36507, sequence (P36507 whole entry): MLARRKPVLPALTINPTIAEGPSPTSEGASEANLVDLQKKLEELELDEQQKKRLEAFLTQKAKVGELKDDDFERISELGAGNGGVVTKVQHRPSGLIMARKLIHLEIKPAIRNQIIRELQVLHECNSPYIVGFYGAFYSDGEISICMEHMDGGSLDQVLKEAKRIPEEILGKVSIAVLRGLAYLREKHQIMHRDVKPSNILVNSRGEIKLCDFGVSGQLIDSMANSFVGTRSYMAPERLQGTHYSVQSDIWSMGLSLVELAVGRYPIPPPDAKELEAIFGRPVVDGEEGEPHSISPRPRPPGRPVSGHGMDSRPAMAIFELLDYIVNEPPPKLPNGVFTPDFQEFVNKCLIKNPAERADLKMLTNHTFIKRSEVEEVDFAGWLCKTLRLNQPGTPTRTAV
UniProt Q96RR4, sequence (Q96RR4 whole entry, looked up): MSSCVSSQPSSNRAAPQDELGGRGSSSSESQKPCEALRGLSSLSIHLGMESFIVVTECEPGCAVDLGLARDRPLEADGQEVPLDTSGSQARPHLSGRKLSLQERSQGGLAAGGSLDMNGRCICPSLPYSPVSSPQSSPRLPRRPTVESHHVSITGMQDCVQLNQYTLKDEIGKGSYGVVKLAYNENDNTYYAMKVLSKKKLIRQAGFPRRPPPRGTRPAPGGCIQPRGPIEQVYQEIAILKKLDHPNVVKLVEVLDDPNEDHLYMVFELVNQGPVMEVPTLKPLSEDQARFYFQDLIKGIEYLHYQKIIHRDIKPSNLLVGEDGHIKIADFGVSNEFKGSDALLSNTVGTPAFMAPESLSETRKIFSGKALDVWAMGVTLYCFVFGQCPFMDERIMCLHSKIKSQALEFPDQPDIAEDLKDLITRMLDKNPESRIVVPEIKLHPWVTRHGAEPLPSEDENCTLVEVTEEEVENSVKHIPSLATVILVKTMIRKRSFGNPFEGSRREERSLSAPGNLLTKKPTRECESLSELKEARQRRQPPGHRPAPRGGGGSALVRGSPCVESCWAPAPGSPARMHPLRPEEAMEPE
UniProt P21860, sequence (P21860 whole entry): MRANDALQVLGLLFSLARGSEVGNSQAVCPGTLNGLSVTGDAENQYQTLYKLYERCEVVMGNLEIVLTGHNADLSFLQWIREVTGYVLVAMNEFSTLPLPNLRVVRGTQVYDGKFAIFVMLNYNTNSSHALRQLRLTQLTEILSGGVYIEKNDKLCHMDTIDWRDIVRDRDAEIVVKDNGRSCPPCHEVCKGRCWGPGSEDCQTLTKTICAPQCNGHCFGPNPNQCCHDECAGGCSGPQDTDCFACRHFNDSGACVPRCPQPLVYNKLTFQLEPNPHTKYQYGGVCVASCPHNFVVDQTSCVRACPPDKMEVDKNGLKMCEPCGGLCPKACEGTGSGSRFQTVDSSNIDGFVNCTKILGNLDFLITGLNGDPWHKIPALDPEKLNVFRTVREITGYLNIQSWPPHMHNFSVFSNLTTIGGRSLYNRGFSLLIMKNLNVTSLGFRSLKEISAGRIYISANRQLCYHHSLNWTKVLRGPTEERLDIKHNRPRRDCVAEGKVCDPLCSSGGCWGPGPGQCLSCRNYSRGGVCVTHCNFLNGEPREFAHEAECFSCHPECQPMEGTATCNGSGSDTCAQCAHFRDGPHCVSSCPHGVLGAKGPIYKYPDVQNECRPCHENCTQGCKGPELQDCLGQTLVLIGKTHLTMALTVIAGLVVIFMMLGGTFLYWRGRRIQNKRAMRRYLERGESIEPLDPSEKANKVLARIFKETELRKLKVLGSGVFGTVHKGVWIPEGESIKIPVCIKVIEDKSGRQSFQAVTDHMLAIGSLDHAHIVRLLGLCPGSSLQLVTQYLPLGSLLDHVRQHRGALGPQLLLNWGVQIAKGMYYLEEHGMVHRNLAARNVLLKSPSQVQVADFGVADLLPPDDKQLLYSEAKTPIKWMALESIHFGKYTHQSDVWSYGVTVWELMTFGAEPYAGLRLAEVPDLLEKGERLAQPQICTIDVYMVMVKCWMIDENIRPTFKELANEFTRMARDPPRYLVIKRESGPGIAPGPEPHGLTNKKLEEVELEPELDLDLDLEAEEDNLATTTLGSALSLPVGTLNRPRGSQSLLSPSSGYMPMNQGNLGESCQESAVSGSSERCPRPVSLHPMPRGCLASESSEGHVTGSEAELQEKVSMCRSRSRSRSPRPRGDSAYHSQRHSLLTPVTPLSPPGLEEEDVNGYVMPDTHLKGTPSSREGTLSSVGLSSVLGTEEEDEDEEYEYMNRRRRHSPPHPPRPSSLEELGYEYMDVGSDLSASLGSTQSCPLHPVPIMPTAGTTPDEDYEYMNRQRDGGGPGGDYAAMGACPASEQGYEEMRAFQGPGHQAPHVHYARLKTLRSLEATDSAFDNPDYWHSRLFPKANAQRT
UniProt O15146, sequence (O15146 whole entry): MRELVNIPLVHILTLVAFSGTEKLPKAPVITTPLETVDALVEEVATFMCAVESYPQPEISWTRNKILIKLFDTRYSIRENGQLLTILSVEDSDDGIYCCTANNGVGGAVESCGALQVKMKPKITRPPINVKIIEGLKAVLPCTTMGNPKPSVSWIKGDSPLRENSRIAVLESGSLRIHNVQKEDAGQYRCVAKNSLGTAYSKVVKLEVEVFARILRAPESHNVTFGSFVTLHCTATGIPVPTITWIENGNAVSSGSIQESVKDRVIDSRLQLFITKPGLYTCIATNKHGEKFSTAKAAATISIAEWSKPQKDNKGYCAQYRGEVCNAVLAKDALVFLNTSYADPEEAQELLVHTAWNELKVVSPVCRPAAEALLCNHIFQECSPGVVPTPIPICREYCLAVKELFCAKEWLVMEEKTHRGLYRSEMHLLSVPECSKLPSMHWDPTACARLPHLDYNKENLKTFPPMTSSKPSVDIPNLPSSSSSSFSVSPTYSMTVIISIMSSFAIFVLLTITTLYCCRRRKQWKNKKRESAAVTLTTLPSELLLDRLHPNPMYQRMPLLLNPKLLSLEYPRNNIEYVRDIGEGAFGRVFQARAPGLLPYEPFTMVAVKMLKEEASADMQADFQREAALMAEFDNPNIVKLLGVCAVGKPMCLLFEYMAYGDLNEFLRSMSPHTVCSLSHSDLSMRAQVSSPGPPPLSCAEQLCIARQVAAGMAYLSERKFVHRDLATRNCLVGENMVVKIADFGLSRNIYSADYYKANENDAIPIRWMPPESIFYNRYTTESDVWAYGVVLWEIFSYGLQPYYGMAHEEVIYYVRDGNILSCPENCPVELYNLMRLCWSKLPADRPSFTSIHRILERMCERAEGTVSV

How did the “percent of DMSO control binding” value turn out when FLT1 (UniProt P17948) was run?
The value was 100%.

For “RPS6KA5(Kin.Dom.2-C-terminal) (UniProt O75582)”, which “percent of DMSO control binding” value is on record?
The value was 97%.

Which “percent of DMSO control binding” value does the source give for CAMKK2 (UniProt Q96RR4) here?
The value was 100%.

For LKB1 (UniProt Q15831), which “percent of DMSO control binding” value is on record?
Its value is 40%.

For MUSK (UniProt O15146), which “percent of DMSO control binding” value is on record?
Its value is 96%.

GCN2(Kin.Dom.2,S808G) was tested. Which “percent of DMSO control binding” value did it give?
The value was 61%.

For MEK2 (UniProt P36507), which “percent of DMSO control binding” value is on record?
The value was 66%.

With ERBB3 (UniProt P21860) as the target, how does the “percent of DMSO control binding” value read?
Its value is 97%.

FGFR3(G697C) (UniProt P22607) was tested. Which “percent of DMSO control binding” value did it give?
Its value is 78%.
